{"source": "PubChem BioAssay (NCATS)", "note": "Results filed as inconclusive are left out. Active and inactive are the calls of the source. Calls follow the shape of the dose curve; as a rule, active = well fitted inhibition curve with a large enough effect; inconclusive = small, poorly fitted or top-dose-only effect; inactive = flat fitted curve, though single readings scatter."}
{"system": "7G8", "assay": "qHTS profiling for inhibitors of Plasmodium falciparum proliferation (AID 504749);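 also: 0% = DMSO vehicle and full inhibition = artemisinin control; nearly all actives have a fitted effect of over 60% in size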", "details": "P. falciparum in erythrocytes, SYBR Green DNA, 72 h; series mostly up to 28.7 µM; activity, negative = inhibition: at the top concentration", "summary_of_the_method": "(§1)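 P. falciparum-infected erythrocytes (0.3% parasitemia, 2.5% hematocrit) incubated with compound 72 h at 37 C, 5% CO2. Parasite DNA detected by SYBR Green after lysis, overnight at room temperature; normalised to 0.29 uM artemisinin and DMSO.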"}
{"smiles": "CNc1c2c(nn1C)CCCC2", "activity, negative = inhibition": "-7.02% (inactive)"}
{"smiles": "NC(=O)CC[C@@H](N)C(=O)O", "activity, negative = inhibition": "5.69% (inactive)"}
{"smiles": "Cc1c(C(=O)NCCO)[n+](=O)c2ccccc2n1[O-]", "activity, negative = inhibition": "-12.2% (inactive)"}
{"smiles": "CCCCOC(=O)c1ccc(N)cc1", "activity, negative = inhibition": "-19.1% (inactive)"}
{"smiles": "CCCCCCCC(=O)OCC(O)CO", "note": "(configuration not stated)", "activity, negative = inhibition": "7.62% (inactive)"}
{"smiles": "CCOc1cc(NC(C)=O)ccc1C(=O)OC", "activity, negative = inhibition": "-14% (inactive)"}
{"smiles": "C[C@@H](N)C(=O)O", "activity, negative = inhibition": "-8.13% (inactive)"}
{"smiles": "CC(N)CCCC(C)(C)O", "note": "(configuration not stated)", "activity, negative = inhibition": "12% (inactive)"}
{"smiles": "O=C(O)Cc1ccc(CCNS(=O)(=O)c2ccc(Cl)cc2)cc1", "activity, negative = inhibition": "-12.6% (inactive)"}
{"smiles": "COC(=O)c1cccnc1", "activity, negative = inhibition": "13.2% (inactive)"}
{"smiles": "O=C(Cn1ccnc1[N+](=O)[O-])NCCO", "activity, negative = inhibition": "-0.377% (inactive)"}
{"smiles": "Cc1ccc(S(=O)(=O)NC(=O)NC2CCCCC2)cc1", "activity, negative = inhibition": "-6.8% (inactive)"}
{"smiles": "C[N+](C)(C)CC[N+]1(C)Cc2c(Cl)c(Cl)c(Cl)c(Cl)c2C1", "activity, negative = inhibition": "-7.14% (inactive)"}
{"smiles": "O=C(O)CCC(=O)O", "activity, negative = inhibition": "11.2% (inactive)"}
{"smiles": "NC(=O)NS(=O)(=O)c1ccc(N)cc1", "activity, negative = inhibition": "-4.17% (inactive)"}
{"smiles": "O=C(/C=C/c1ccccc1)OCc1ccccc1", "activity, negative = inhibition": "-6.43% (inactive)"}
{"smiles": "COc1cc(C(=O)NCCCCCC(=O)O)cc(OC)c1OC", "activity, negative = inhibition": "-2.76% (inactive)"}
{"smiles": "O[C@@H]1CO[C@H]2[C@@H]1OC[C@@H]2O", "activity, negative = inhibition": "-23.8% (inactive)"}
{"smiles": "O=C(O)c1ccc(OCCCOc2ccc(C(=O)O)cc2)cc1", "activity, negative = inhibition": "14.7% (inactive)"}
{"smiles": "CC(=O)NS(=O)(=O)c1ccc(N)cc1", "activity, negative = inhibition": "0.0747% (inactive)"}
{"smiles": "CC(=O)Nc1ccc(C(=O)O)cc1", "activity, negative = inhibition": "1.17% (inactive)"}
{"smiles": "CC1CCc2cc(F)cc3c(=O)c(C(=O)O)cn1c23", "note": "(configuration not stated)", "activity, negative = inhibition": "-20.8% (inactive)"}
{"smiles": "CCc1cccc(CC)c1NC(=O)CN(CC(=O)O)CC(=O)O", "activity, negative = inhibition": "9.37% [at 12.8 µM] (inactive)"}
{"smiles": "O=c1[nH]c(=O)c2ccccc2o1", "activity, negative = inhibition": "-5.76% (inactive)"}
{"smiles": "CN/C(=C\\[N+](=O)[O-])NCCSCc1csc(CN(C)C)n1", "activity, negative = inhibition": "9.72% [at 12.8 µM] (inactive)"}
{"smiles": "NS(=O)(=O)c1cc(-c2nn[nH]n2)c(NCc2cccs2)cc1Cl", "activity, negative = inhibition": "-8.09% (inactive)"}
{"smiles": "Cn1c(=O)c2c(ncn2CCO)n(C)c1=O", "activity, negative = inhibition": "9.28% (inactive)"}
{"smiles": "Nc1ncnc2c1ncn2[C@@H]1O[C@H](COP(=O)(O)O)[C@@H](O)[C@H]1O", "activity, negative = inhibition": "-6.71% (inactive)"}
{"smiles": "COc1ccc(C(=O)N2CCN(CC(=O)N3CCOCC3)CC2)cc1", "activity, negative = inhibition": "-4.24% (inactive)"}
{"smiles": "C[C@@H]1O[C@@H](OC[C@H]2O[C@@H](Oc3c(-c4ccc(O)c(O)c4)oc4cc(O)cc(O)c4c3=O)[C@H](O)[C@@H](O)[C@@H]2O)[C@H](O)[C@H](O)[C@H]1O", "activity, negative = inhibition": "-0.833% (inactive)"}
{"smiles": "CN1C(C)(C)CCCC1(C)C", "activity, negative = inhibition": "0.514% (inactive)"}
{"smiles": "Cc1cccc(C(=O)O)c1O", "activity, negative = inhibition": "-7.9% (inactive)"}
{"smiles": "Cc1cc(NC(=O)C2=C(O)c3ccccc3S(=O)(=O)N2C)no1", "activity, negative = inhibition": "-27.8% (inactive)"}
{"smiles": "NCC1CCC(C(=O)Oc2ccc(CCC(=O)O)cc2)CC1", "note": "(configuration not stated)", "activity, negative = inhibition": "-4.82% (inactive)"}
{"smiles": "O=C(O)Cn1c(C(=O)Nc2nc(-c3ccccc3Cl)cs2)cc2ccccc21", "activity, negative = inhibition": "-22.8% (inactive)"}
{"smiles": "CC(=O)Nc1ccc(OCCOCCOc2ccc(NC(C)=O)cc2)cc1", "activity, negative = inhibition": "-10.4% (inactive)"}
{"system": "AA1029", "assay": "qHTS profiling for inhibitors of Plasmodium falciparum proliferation (AID 504749);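 also: 0% = DMSO vehicle and full inhibition = artemisinin control; nearly all actives have a fitted effect of over 60% in size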", "details": "P. falciparum in erythrocytes, SYBR Green DNA, 72 h; series mostly up to 28.7 µM; activity, negative = inhibition: at the top concentration", "summary_of_the_method": "as §1"}
{"smiles": "CNc1c2c(nn1C)CCCC2", "activity, negative = inhibition": "5.88% (inactive)"}
{"smiles": "NC(=O)CC[C@@H](N)C(=O)O", "activity, negative = inhibition": "16% (inactive)"}
{"smiles": "Cc1c(C(=O)NCCO)[n+](=O)c2ccccc2n1[O-]", "activity, negative = inhibition": "2.93% (inactive)"}
{"smiles": "CCCCOC(=O)c1ccc(N)cc1", "activity, negative = inhibition": "1.35% (inactive)"}
{"smiles": "CCCCCCCC(=O)OCC(O)CO", "note": "(configuration not stated)", "activity, negative = inhibition": "-6.45% (inactive)"}
{"smiles": "CCOc1cc(NC(C)=O)ccc1C(=O)OC", "activity, negative = inhibition": "3.03% (inactive)"}
{"smiles": "C[C@@H](N)C(=O)O", "activity, negative = inhibition": "1.65% (inactive)"}
{"smiles": "CC(N)CCCC(C)(C)O", "note": "(configuration not stated)", "activity, negative = inhibition": "-1.78% (inactive)"}
{"smiles": "O=C(O)Cc1ccc(CCNS(=O)(=O)c2ccc(Cl)cc2)cc1", "activity, negative = inhibition": "3.91% (inactive)"}
{"smiles": "COC(=O)c1cccnc1", "activity, negative = inhibition": "-0.488% (inactive)"}
{"smiles": "O=C(Cn1ccnc1[N+](=O)[O-])NCCO", "activity, negative = inhibition": "5.01% (inactive)"}
{"smiles": "Cc1ccc(S(=O)(=O)NC(=O)NC2CCCCC2)cc1", "activity, negative = inhibition": "-4.85% (inactive)"}
{"smiles": "C[N+](C)(C)CC[N+]1(C)Cc2c(Cl)c(Cl)c(Cl)c(Cl)c2C1", "activity, negative = inhibition": "-2.5% (inactive)"}
{"smiles": "O=C(O)CCC(=O)O", "activity, negative = inhibition": "5.63% (inactive)"}
{"smiles": "NC(=O)NS(=O)(=O)c1ccc(N)cc1", "activity, negative = inhibition": "5.35% (inactive)"}
{"smiles": "O=C(/C=C/c1ccccc1)OCc1ccccc1", "activity, negative = inhibition": "13.9% (inactive)"}
{"smiles": "COc1cc(C(=O)NCCCCCC(=O)O)cc(OC)c1OC", "activity, negative = inhibition": "6.19% (inactive)"}
{"smiles": "O[C@@H]1CO[C@H]2[C@@H]1OC[C@@H]2O", "activity, negative = inhibition": "2.59% (inactive)"}
{"smiles": "O=C(O)c1ccc(OCCCOc2ccc(C(=O)O)cc2)cc1", "activity, negative = inhibition": "2.35% (inactive)"}
{"smiles": "CC(=O)NS(=O)(=O)c1ccc(N)cc1", "activity, negative = inhibition": "7.14% (inactive)"}
{"smiles": "CC(=O)Nc1ccc(C(=O)O)cc1", "activity, negative = inhibition": "7.95% (inactive)"}
{"smiles": "CC1CCc2cc(F)cc3c(=O)c(C(=O)O)cn1c23", "note": "(configuration not stated)", "activity, negative = inhibition": "0.252% (inactive)"}
{"smiles": "CCc1cccc(CC)c1NC(=O)CN(CC(=O)O)CC(=O)O", "activity, negative = inhibition": "-2.37% [at 12.8 µM] (inactive)"}
{"smiles": "O=c1[nH]c(=O)c2ccccc2o1", "activity, negative = inhibition": "-4.89% (inactive)"}
{"smiles": "CN/C(=C\\[N+](=O)[O-])NCCSCc1csc(CN(C)C)n1", "activity, negative = inhibition": "6.55% [at 12.8 µM] (inactive)"}
{"smiles": "NS(=O)(=O)c1cc(-c2nn[nH]n2)c(NCc2cccs2)cc1Cl", "activity, negative = inhibition": "-1.49% (inactive)"}
{"smiles": "Cn1c(=O)c2c(ncn2CCO)n(C)c1=O", "activity, negative = inhibition": "-2.29% (inactive)"}
{"smiles": "Nc1ncnc2c1ncn2[C@@H]1O[C@H](COP(=O)(O)O)[C@@H](O)[C@H]1O", "activity, negative = inhibition": "1.55% (inactive)"}
{"smiles": "COc1ccc(C(=O)N2CCN(CC(=O)N3CCOCC3)CC2)cc1", "activity, negative = inhibition": "-8.28% (inactive)"}
{"smiles": "C[C@@H]1O[C@@H](OC[C@H]2O[C@@H](Oc3c(-c4ccc(O)c(O)c4)oc4cc(O)cc(O)c4c3=O)[C@H](O)[C@@H](O)[C@@H]2O)[C@H](O)[C@H](O)[C@H]1O", "activity, negative = inhibition": "9.8% (inactive)"}
{"smiles": "CN1C(C)(C)CCCC1(C)C", "activity, negative = inhibition": "-7.32% (inactive)"}
{"smiles": "Cc1cccc(C(=O)O)c1O", "activity, negative = inhibition": "-0.807% (inactive)"}
{"smiles": "Cc1cc(NC(=O)C2=C(O)c3ccccc3S(=O)(=O)N2C)no1", "activity, negative = inhibition": "-16.6% (inactive)"}
{"smiles": "NCC1CCC(C(=O)Oc2ccc(CCC(=O)O)cc2)CC1", "note": "(configuration not stated)", "activity, negative = inhibition": "-1.55% (inactive)"}
{"smiles": "O=C(O)Cn1c(C(=O)Nc2nc(-c3ccccc3Cl)cs2)cc2ccccc21", "activity, negative = inhibition": "-7.95% (inactive)"}
{"smiles": "CC(=O)Nc1ccc(OCCOCCOc2ccc(NC(C)=O)cc2)cc1", "activity, negative = inhibition": "2.97% (inactive)"}
